# Source: PubChem BioAssay (EPA / NIEHS)
# Values joined by “and” are separate entries in the source; they are usually repeats but may differ in a detail not shown here. Equal values may be shown once. Where a structure was tested more than once in an assay, its records may differ in their call. Active and inactive are the calls of the source. How the source made its calls: active means hit-call score of the fitted dose curve at least 0.9, where 1 is the maximum; inactive means score below 0.9.
# Experiment: BSK_KF3CT_SRB: Viability Assessment in the BioMAP Diversity Plus: KF3CT Assay (AID 2283069);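 further: fitted for both signal gain and loss against DMSO baseline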
# Conditions: primary human keratinocytes with fibroblasts
# Procedure: BSK_KF3CT is a cell-based, multiplexed-readout assay that uses keratinocytes and foreskin fibroblasts, a human skin primary cell co-culture, with measurements taken at 24 hours after chemical dosing in a 96-well plate.BSK_KF3CT_SRB is an assay component measured in the BSK_KF3CT assay. It measures 0.1% sulforhodamine related to cell death using Sulforhodamine staining technology.Data from the assay component BSK_KF3CT_SRB was analyzed into 1 assay endpoint. This assay endpoint, BSK_KF3CT_SRB, was analyzed with bidirectional fitting relative to DMSO as the negative control and baseline of activity. Using a type of viability reporter, gain or loss-of-signal activity can be used to understand changes in the signaling. Furthermore, this assay endpoint can be referred to as a primary readout, because this assay has produced multiple assay endpoints where this one serves a signaling function. To generalize the intended target to other relatable targets, this assay endpoint is annotated to the cell morphology intended target family, where the subfamily is cell conformation.
# The levels of cell surface (or secreted, indicated by the prefix "s") biomarker endpoints were measured by ELISA. Overt cytotoxicity to cells in confluent adherent cultures (all systems other than the BT system) was assessed by measuring total protein levels using sulforhodamine B (SRB) staining in parallel cultures at the time of biomarker measurements, indicated as SRB endpoints. For proliferation assays for adherent cell types, individual cell types are cultured at sub-confluence and relative cell numbers quantified by SRB staining at time points optimized for each system (48 h: 3C and CASM3C systems; 72 h: BT and HDF3CGF systems; 96 h: SAg system). SRB was performed by staining cells with 0.1% SRB after fixation with 10% TCA and reading wells at 560 nm.Viability and proliferation of PBMC (T cells) was quantified by Alamar Blue reduction for the SAg and BT systems. For PBMC viability (referred to as PBMC Cytotoxicity within the assay endpoint names), cells were plated (75,000/well in a 96-well plate) and then chemical samples added for 1 h before addition of activators, SEB and TSST-1 (20 ng/mL final concentration each). Cells were incubated for 90 h. Then, Alamar Blue (20 uL/well) (Invitrogen, Cat DAL1100) was added for 6 h, and the plates were read with a fluorescence microplate reader at 546/580 nm (excitation/emission). For PBMC proliferation, cells were plated and activated as above but incubated for only 16 h prior to addition of Alamar Blue. Plates were read after 6 h.
SMILES,outcome,AC50
O=S(=O)(O)C(F)(F)C(F)(F)C(F)(F)C(F)(F)C(F)(F)C(F)(F)C(F)(F)C(F)(F)F,inactive,39.2 µM (active) and 29.9 µM (active)
COc1nn(CSP(=S)(OC)OC)c(=O)s1,inactive,
CCCN(CCC)c1c([N+](=O)[O-])cc(C(F)(F)F)cc1[N+](=O)[O-],inactive,
COC(=O)c1ccccc1S(=O)(=O)NC(=O)N(C)c1nc(C)nc(OC)n1,inactive,
CC(C)(C)C(O)/C(=C\c1ccc(Cl)cc1Cl)n1cncn1 (stereo not given),,20 µM (active)
CC(C)(C)C(O)C(Oc1ccc(Cl)cc1)n1cncn1 (stereo not given),inactive,
O=C(O)C(F)(F)C(F)(F)C(F)(F)C(F)(F)C(F)(F)C(F)(F)C(F)(F)F,inactive,
N#CN,inactive,
COC(=O)c1ccccc1CS(=O)(=O)NC(=O)Nc1nc(OC)cc(OC)n1,inactive,
C[C@H]1[C@H](c2ccc(Cl)cc2)SC(=O)N1C(=O)NC1CCCCC1,inactive,
O=[N+]([O-])c1c(Cl)c(Cl)c(Cl)c(Cl)c1Cl,,25.3 µM (active)
CC[C@H](C)[C@H]1O[C@]2(C=C[C@@H]1C)C[C@@H]1C[C@@H](C/C=C(\C)[C@@H](O[C@H]3C[C@H](OC)[C@@H](O[C@H]4C[C@H](OC)[C@@H](O)[C@H](C)O4)[C@H](C)O3)[C@@H](C)/C=C/C=C3\CO[C@@H]4[C@H](O)C(C)=C[C@@H](C(=O)O1)[C@]34O)O2 (tested in a mixture with another compound),,14.1 µM (active)
O=S1OCC2C(CO1)C1(Cl)C(Cl)=C(Cl)C2(Cl)C1(Cl)Cl (stereo not given),,29.5 µM (active)
COP(=S)(OC)Oc1ccc([N+](=O)[O-])cc1,inactive,
CNC(=O)Oc1ccccc1OC(C)C,inactive,
CCOc1nc(NC)nc(NC(=O)NS(=O)(=O)c2ccccc2C(=O)OC)n1,inactive,
COP(=S)(OC)Oc1ccc(SC)c(C)c1,inactive,
O=C(Nc1ccccc1)Nc1cnns1,inactive,
CCN(CC)C(=O)SCc1ccc(Cl)cc1,inactive,
C#CCN1C(=O)COc2cc(F)c(N3C(=O)C4=C(CCCC4)C3=O)cc21,inactive,

SMILES,outcome,AC50
COc1cc(OC)nc(NC(=O)NS(=O)(=O)c2cc(NC=O)ccc2C(=O)N(C)C)n1,inactive,
OCCOc1ccccc1,inactive,
CC1(C)C(C=C(Cl)Cl)C1C(=O)OC(C#N)c1ccc(F)c(Oc2ccccc2)c1 (stereo not given),inactive,
O=C(NC(=O)c1c(F)cccc1F)Nc1ccc(OC(F)(F)C(F)OC(F)(F)F)c(Cl)c1 (stereo not given),inactive,
O=C1c2ccccc2C(=O)N1SC(Cl)(Cl)Cl,inactive,
COP(=O)(OC)OC=C(Cl)Cl,inactive,
CC1(c2ccc(Oc3ccccc3)cc2)OC(=O)N(Nc2ccccc2)C1=O (stereo not given),inactive,
ClC1C(Cl)C(Cl)C(Cl)C(Cl)C1Cl (stereo not given),inactive,
CNC(=O)Oc1cccc(N=CN(C)C)c1,inactive,
Cc1[nH]c(=O)n(C(C)(C)C)c(=O)c1Cl,inactive,
O=C(O)CCCOc1ccc(Cl)cc1Cl,inactive,
Clc1ccccc1-c1nnc(-c2ccccc2Cl)nn1,inactive,
CC(C)OC(=O)Nc1cccc(Cl)c1,inactive,
O=C(O)COc1ccc(Cl)cc1Cl,inactive,
CCCN(CCOc1c(Cl)cc(Cl)cc1Cl)C(=O)n1ccnc1,inactive,
O=[N+]([O-])/N=C1\NCCN1Cc1ccc(Cl)nc1,inactive,
CCC(C)(C)C(=O)OC1=C(c2ccc(Cl)cc2Cl)C(=O)OC12CCCCC2,,31.9 µM (active)
CCOCN(C(=O)CCl)c1c(C)cccc1CC,inactive,
N#Cc1c(Cl)c(Cl)c(Cl)c(C#N)c1Cl,,1.49 µM (active)
